Each structure is given as a SMILES string. Calls of active or inactive are those of the source. Unless noted, the rule behind the calls is not given here.

The source of these data is PubChem BioAssay.

The nature of assay [1]: anti-His antibody binders, primary screen, artefact control for SMM control protein annotation, biochemical, small-molecule microarray, 635 nm fluorescence (AID 1128).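 Note: score merges feature fluorescence with signal-to-noise for each printed compound spot.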 Conditions: anti-His Alexa647 antibody binding, higher = more signal.
Assay [2] has as its system Human papillomavirus type 1a E7 protein (residues 1-88). Briefly: HPV1a E7 small-molecule binders, primary screen, biochemical, small-molecule microarray, residues 1-88, 635 nm (AID 1129). The following applies: small-molecule microarray binding, fluorescence 635 nm; higher = more signal.
Assay [3] deals with Focal adhesion kinase 1 (Homo sapiens) (UniProt Q05397). As to the kind of experiment: small-molecule microarray binders of FAK, primary screen, biochemical, 635/667 nm fluorescence, BSA, DTT (AID 1130).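 Note: composite of spot emission at 667 nm and signal to noise over triplicate slides.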 The following applies: PTK2 binding, 635 nm fluorescence, higher = more signal.
Focal adhesion kinase 1 (Homo sapiens), sequence (Q05397 whole entry, looked up): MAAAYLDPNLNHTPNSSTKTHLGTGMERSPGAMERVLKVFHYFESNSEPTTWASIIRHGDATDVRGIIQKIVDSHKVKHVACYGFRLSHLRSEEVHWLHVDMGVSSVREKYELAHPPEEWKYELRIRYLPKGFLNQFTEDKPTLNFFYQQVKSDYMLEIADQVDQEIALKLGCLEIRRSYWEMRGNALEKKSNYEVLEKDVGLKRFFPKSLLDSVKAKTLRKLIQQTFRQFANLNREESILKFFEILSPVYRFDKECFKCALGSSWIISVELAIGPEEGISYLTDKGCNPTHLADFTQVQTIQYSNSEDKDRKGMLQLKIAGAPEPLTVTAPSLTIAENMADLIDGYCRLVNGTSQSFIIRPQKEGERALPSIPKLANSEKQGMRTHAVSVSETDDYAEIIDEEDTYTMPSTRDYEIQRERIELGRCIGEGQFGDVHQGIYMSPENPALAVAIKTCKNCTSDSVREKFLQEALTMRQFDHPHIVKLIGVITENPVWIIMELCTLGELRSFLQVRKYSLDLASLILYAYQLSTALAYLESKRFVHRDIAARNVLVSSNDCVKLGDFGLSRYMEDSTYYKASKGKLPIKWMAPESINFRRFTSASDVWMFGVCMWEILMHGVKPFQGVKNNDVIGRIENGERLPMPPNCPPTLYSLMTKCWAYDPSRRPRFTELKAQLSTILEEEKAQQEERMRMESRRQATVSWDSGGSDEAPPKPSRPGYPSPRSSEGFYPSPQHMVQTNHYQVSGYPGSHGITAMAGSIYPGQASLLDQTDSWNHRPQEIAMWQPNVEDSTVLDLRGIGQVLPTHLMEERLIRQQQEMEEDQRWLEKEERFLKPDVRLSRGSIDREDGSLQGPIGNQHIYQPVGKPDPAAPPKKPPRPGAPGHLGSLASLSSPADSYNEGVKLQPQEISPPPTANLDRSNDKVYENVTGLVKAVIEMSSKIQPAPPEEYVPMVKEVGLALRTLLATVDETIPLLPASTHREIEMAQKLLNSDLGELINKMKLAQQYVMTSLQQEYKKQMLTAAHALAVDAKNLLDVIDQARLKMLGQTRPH
In assay [4] the test system is Fibrinogen (Alexa647-labelled). As to the kind of experiment: fibrinogen binders on compound microarrays, profiling panel, artefact control for SMM control-protein annotation, biochemical, small-molecule microarray, 635/667 nm fluorescence (AID 1131).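 Note: z-score merges 667 nm fluorescence with per-spot signal-to-noise over triplicate slides.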 The following applies: fibrinogen-A647 binding fluorescence, higher = more signal.
In assay [5] the target is Follistatin (Homo sapiens) (UniProt P19883). Briefly: follistatin binders on small-molecule microarrays, primary screen, biochemical, small-molecule microarray, 635/667 nm fluorescence (AID 1132). Conditions: FST binding, 635 nm fluorescence, higher = more signal.
Follistatin (Homo sapiens), sequence (P19883 whole entry, looked up): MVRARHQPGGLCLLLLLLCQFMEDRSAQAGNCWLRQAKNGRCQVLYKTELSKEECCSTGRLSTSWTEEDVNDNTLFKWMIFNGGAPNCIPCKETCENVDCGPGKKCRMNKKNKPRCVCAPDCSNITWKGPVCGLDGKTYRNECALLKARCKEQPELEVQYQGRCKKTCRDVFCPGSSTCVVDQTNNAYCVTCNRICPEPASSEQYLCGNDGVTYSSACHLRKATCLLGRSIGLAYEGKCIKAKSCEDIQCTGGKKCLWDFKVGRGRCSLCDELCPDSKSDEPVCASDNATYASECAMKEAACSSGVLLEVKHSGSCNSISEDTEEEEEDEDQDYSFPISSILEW
The target in assay [6] is Fibroblast growth factor 2 (Homo sapiens) (UniProt P09038). As to the kind of experiment: FGF2 binders on small-molecule microarrays, primary screen, biochemical, small-molecule microarray, 635/667 nm fluorescence (AID 1133). Conditions: small-molecule microarray binding, FGF2, fluorescence 635/667; higher = more signal.
Fibroblast growth factor 2 (Homo sapiens), sequence (P09038 whole entry, looked up): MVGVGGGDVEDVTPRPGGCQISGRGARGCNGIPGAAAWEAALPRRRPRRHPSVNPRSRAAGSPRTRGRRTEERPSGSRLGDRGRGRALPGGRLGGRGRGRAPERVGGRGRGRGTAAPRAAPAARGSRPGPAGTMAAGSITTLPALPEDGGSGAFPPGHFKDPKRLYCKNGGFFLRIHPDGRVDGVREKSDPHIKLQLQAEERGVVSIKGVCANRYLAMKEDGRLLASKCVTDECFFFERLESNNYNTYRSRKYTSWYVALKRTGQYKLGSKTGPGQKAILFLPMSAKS
Assay [7] can be described thus: mitochondrial membrane potential change in A549 cells, profiling panel, cell-based, JC-1 fluorescence, basal, 24 h, 100 nL (AID 1138).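 Note: A549 lung adenocarcinoma cells under basal conditions with no added stimulus; test concentration not given here.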 The following applies: higher = more signal.
The test system of assay [8] is Lefty1. As to the kind of experiment: Lefty1 binders on small-molecule microarrays, primary screen, biochemical, small-molecule microarray, 635/667 nm fluorescence (AID 1139). The following applies: small-molecule microarray binding, fluorescence 635/667; higher = more signal.
Assay [9] concerns wheat germ agglutinin (Triticum aestivum), Alexa647-labelled. Briefly: wheat germ agglutinin binders on compound microarrays, profiling panel, artefact control for SMM control-protein annotation, biochemical, small-molecule microarray, 635/667 nm fluorescence (AID 1140).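 Note: score merges 667 nm feature emission with signal to noise over triplicate slides.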 The following applies: WGA-A647 binding, 635 nm fluorescence, higher = more signal.
For assay [10], the target named is Luciferin 4-monooxygenase (Photinus pyralis) (UniProt P08659). Briefly: firefly luciferase enzyme inhibitors, primary screen, biochemical, luminescence, purified enzyme, 2006 set (AID 1141).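 Note: cell-free assay with purified firefly luciferase at 100 ng per well in PBS; test concentration not given here.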 Conditions: SteadyGlo luminescence, 30 min, higher = more signal, called active from +8 up or from −8 down.
Luciferin 4-monooxygenase (Photinus pyralis), sequence (P08659 whole entry, looked up): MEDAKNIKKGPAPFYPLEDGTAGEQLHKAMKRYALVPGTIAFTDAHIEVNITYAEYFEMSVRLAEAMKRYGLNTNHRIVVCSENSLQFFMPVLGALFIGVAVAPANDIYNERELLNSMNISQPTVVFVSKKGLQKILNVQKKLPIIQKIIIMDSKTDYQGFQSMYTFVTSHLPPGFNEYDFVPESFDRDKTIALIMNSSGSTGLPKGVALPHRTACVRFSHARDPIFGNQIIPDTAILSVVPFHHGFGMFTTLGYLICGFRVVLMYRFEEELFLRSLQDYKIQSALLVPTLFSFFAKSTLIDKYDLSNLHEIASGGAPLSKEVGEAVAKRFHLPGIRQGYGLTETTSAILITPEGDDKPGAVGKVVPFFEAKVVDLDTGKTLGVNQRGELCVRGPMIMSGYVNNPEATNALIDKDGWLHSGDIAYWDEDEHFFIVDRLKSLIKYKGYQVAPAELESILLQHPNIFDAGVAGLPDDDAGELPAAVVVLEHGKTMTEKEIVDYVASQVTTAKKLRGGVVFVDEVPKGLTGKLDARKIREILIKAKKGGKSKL
The subject of assay [11] is Wnt5a (protein binding on small-molecule microarray). As to the kind of experiment: Wnt5a binders on small-molecule microarray, primary screen, biophysical, 635/667 nm fluorescence (AID 1142).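 Note: fluorescence read at 667 nm with signal to noise per printed feature.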 Conditions: 635 nm fluorescence, higher = more signal.
Assay [12] is described as follows: cell viability in Huh7 cells, primary screen, cytotoxicity control for HCV replication inhibitor project, CellTiter-Glo luminescence, basal, 48 h (AID 1143).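 Note: Huh7 hepatoma cells carrying a hepatitis C replication reporter with no stimulus; test concentration not given here.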 The following applies: Huh7 HCV replicon, higher = more signal, called active from +8 up or from −8 down. (Cellular ATP, detected with luciferase, serves as a proxy for viable cell number.)
Assay [13] in a line: P. aeruginosa biofilm formation inhibitors, primary screen, PAO1 strain, BacTiter-Glo luminescence, LB-PBS (AID 1144). Conditions: 12 h, higher = more signal.
Assay [14] in a line: CREB reporter modulators without forskolin, primary screen, cell-based, PC12, CRE-LacZ reporter, unstimulated (AID 1145). Conditions: no forskolin, luminescence, 4.5 h, higher = more signal, called active from +8 up or from −8 down.
The nature of assay [15]: CREB reporter modulators under forskolin, primary screen, cell-based, PC12, CRE-LacZ reporter, forskolin-stimulated (AID 1146).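 Note: PC12 cells with 6xCRE LacZ reporter stimulated by forskolin 10 µM; beta-galactosidase reporter signal reflecting CREB driven transcription.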 The following applies: luminescence, 4.5 h, higher = more signal, called active from +8 up or from −8 down.
Assay [16] addresses Streptavidin (Streptomyces avidinii) (UniProt P22629). As to the kind of experiment: streptavidin binders on small-molecule microarray, primary screen, artefact control for SMM compound annotation, biophysical, 635/667 nm fluorescence (AID 1147).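 Note: signal reflects streptavidin binding to arrayed compounds as a control protein.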 The following applies: streptavidin binding, higher = more signal.
The nature of assay [17]: small-molecule binders of probe aInhba, primary screen, biochemical, small-molecule microarray, 635/667 nm fluorescence (AID 1148).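 Note: score merges 667nm spot fluorescence with signal-to-noise for antibody binding to printed compounds.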 The following applies: higher = more signal.
Assay [18] deals with Torsin-1A (Homo sapiens) (UniProt O14656). Briefly: torsin A binders from cell lysate, primary screen, small-molecule microarray, wild-type, 635/667 nm (AID 1149). The following applies: COS7 hTOR1A-WT lysate, 635 nm fluorescence, higher = more signal.
Torsin-1A (Homo sapiens), sequence (O14656 whole entry, looked up): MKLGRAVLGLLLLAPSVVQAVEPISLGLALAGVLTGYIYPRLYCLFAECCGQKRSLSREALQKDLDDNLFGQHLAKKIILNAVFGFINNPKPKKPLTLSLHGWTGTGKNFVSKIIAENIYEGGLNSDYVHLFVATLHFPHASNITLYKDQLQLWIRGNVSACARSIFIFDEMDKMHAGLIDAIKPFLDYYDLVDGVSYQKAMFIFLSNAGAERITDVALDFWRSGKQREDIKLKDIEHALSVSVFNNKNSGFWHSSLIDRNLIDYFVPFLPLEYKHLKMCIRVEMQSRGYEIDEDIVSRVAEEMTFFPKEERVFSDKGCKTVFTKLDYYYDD
The target is the same in assay [19]. As to the kind of experiment: small-molecule binders of mutant TOR1A in lysate, primary screen, cell lysate, small-molecule microarray, COS7 lysate, 635/667 nm fluorescence (AID 1150).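 Note: score pools 667 nm emission and signal to noise measuring lysate protein binding.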 The following applies: COS7 hTOR1A mutant lysate, 635 nm fluorescence, higher = more signal.
Assay [20] concerns Sonic hedgehog protein (Shh). As to the kind of experiment: small-molecule binders of Shh protein, primary screen, biochemical, small-molecule microarray, 635/667 nm fluorescence (AID 1151).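 Note: Shh protein binding to compounds spotted on small-molecule microarray slides; score combines spot fluorescence intensity with signal-to-noise across triplicate slides.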 The following applies: small-molecule microarray binding, 635 nm fluorescence; higher = more signal.

Streptavidin (Streptomyces avidinii), sequence (P22629 whole entry, looked up): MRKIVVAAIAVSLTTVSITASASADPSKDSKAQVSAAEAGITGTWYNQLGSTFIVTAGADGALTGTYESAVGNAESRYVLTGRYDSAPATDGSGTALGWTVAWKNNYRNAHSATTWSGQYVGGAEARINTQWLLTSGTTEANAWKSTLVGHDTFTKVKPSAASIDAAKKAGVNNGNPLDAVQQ

For `O=C1C2C=CC(C(O)C3CC=CCC3)N(n3cnnc3)C2C(=O)N1Cc1ccccc1` (stereo not given), the composite z-score in assay [1] was 0.794; in assay [2], -0.288; in [3], 0.559; in assay [4], 0.909; in assay [5] it was -0.439; in [6] it was -1.14. Besides, the composite z-score in assay [8] was -1.07; in assay [9] it was 0.451; in assay [11], -0.149; in assay [16], 0.0704; in [17], -0.128; in assay [18] it was 0.187. Moreover, the figures for the composite z-score in assay [19] and in [20] were -0.0519 and -0.183, respectively. The z-score in assay [7] was -0.704; in assay [10], 0.934 (inactive); in assay [12], 0.227 (inactive); in assay [13], 0.356 (inactive); in assay [14], 0.332 (inactive); in [15] it was 0.705 (inactive).

`COCCCNC(=O)[C@@]1(Cc2ccccc2I)c2ccccc2C(=O)N(Cc2ccccc2)[C@H]1c1ccc(CO)cc1`: the composite z-score is 0.536 in assay [1]; -0.726 in assay [2]; -0.548 in assay [3]; -1.03 in [4]; -1.6 in assay [5]; -1.21 in assay [6]. For the same molecule, the composite z-score in assay [8] was -1.94; in [9], -1.27; in assay [11], -0.433; in [16], -1.38; in assay [17] it was -0.176; in [18], -0.79. Further, the composite z-score in assay [19] was -0.332; in assay [20], -0.892. Also, the z-score in assay [7] was 1.28; in assay [10], -0.751 (inactive); in assay [12] it was -2.44 (inactive); in assay [13], 0.202 (inactive); in assay [14] it was 0.145 (inactive); in assay [15], -1.06 (inactive).

In the case of `C=C(/C(=C/C[C@@H](OC(=O)c1ccncc1)c1ccc(CO)o1)c1cc(C(=O)OC)ccc1OC)C(C)C`, the composite z-score was determined as 1.02 in [1]; 1.23 in assay [2]; 0.317 in assay [3]; 0.415 in assay [4]; 1.09 in assay [5]; 1.3 in [6]. Moreover, the composite z-score in assay [8] was 1.24; in assay [9] it was 0.553; in assay [11] it was 0.569; in [16], 0.229; in assay [17], 0.0633; in assay [18] it was 1.24. Also, the composite z-score in [19] is 0.946; in [20], 1.2. Besides, the z-score in [7] is 0.375; in [10], -4.24 (inactive); in assay [12], -0.82 (inactive); in [13], -0.0553 (inactive); in assay [14], 8.87 (active); in assay [15], 3.69 (inactive).

As for `CCOC(=O)C1=C[C@@H](C(C)(C)C)N(S(=O)(=O)c2ccc(C)cc2)[C@H]1c1ccc(Cl)c(Cl)c1`, the composite z-score in assay [1] was found to be 0.978; in assay [2], 1.21; in assay [3], 0.606; in assay [4], 0.968; in [5], 0.654; in assay [6], 0.202. Also, the composite z-score in assay [8] was 0.495; in assay [9], 0.945; in assay [11], 0.28; in assay [16], 1.04; in assay [17], 0.196; in assay [18], 0.126. Further, the composite z-score in [19] is 0.837; in assay [20], 0.202. The z-score in [7] was 3.07; in assay [10] it was 1.34 (inactive); in [12] it was -4.01 (inactive); in [13], 0.599 (inactive); in [14] it was 0.229 (inactive); in [15] it was 0.303 (inactive).

Consider `CC1(C)C(=O)C(c2ccccc2)=C2CN3C(=O)N(CCc4ccccc4)C(=O)C3(Cc3ccccc3)C=C21` (stereo not given), for which the composite z-score is 0.323 in [1]; 1.14 in assay [2]; 0.369 in assay [3]; 0.119 in assay [4]; 0.552 in [5]; -0.492 in assay [6]. Also, the composite z-score is -0.378 in assay [8]; 1.03 in [9]; 0.114 in [11]; 0.982 in assay [16]; 0.134 in assay [17]; 0.736 in assay [18]. For the same molecule, the composite z-score in assay [19] is -0.244; in assay [20], -1.07. Further, the z-score in assay [7] was 0.19; in assay [10], 0.245 (inactive); in assay [12] it was -1.13 (inactive); in [13] it was -0.741 (inactive); in assay [14], 0.576 (inactive); in assay [15], 0.15 (inactive).
